Screening results as filed in PubChem.
BLM inh – inhibitors of human Bloom syndrome helicase BLM. P54132. recombinant BLM DNA unwinding, fluorescence dequenching. Potency, µM (titrated, usually from 56.1 µM), without a hit: at the top dose activity change, negative = inhibition, most hits filed as inhibitors. actives 0.2% (n = 350,000). AID 2528;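 note: potency is the fitted concentration of half-maximal effect; plate controls were vehicle for no effect and no enzyme for full effect; nearly all actives have a fitted effect of over 35% in size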
PKM2 activator – activators of human pyruvate kinase M2; purified PKM2, Kinase-Glo ATP luminescence, activation; response scale: 0% is enzyme alone, no compound; Potency, µM (series often up to 57.5 µM), without a hit: at the highest dose activation, actives largely listed as activators; actives 0.34% (n = 260,000); P14618; AID 1631; note: potency is the fitted concentration of half-maximal effect; % is set by controls: 0 for no effect and ±100 for the full control effect; nearly all actives have a fitted effect of over 55% in size
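hPK-M2, >95% pure; 0.1 mM ADP / 0.5 mM PEP final; imidazole pH7.2 buffer w/ 7 mM MgCl2, 50 mM KCl; 1 h RT; Kinase-Glo lum. Intermediate enzyme activity for dual inhibitor/activator qHTS.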
APE1 inh – blocks human APE1 abasic DNA cleavage; P27695; recombinant APE1, TAMRA/BHQ-2 abasic DNA cleavage fluorescence; Potency, µM (highest dose often 65.8 µM), without a hit: at the highest dose activity change, negative = inhibition, usual class: inhibitors; actives 0.35% (n = 350,000); AID 2517;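 note: potency is the fitted concentration of half-maximal effect; plate controls were vehicle for no effect and reference inhibitor for full effect; nearly all actives have a fitted effect of over 55% in size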
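APE1 at 0.75 nM final was preincubated with compound 15 min at room temperature, then 50 nM double-stranded THF abasic-site substrate (5'-TAMRA/3'-BHQ-2) was added. Fluorescence (ex 525/em 598 nm) was read kinetically; third-minus-first read gave activity.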
RECQ1 helicase – inhibitors of human RECQ1 DNA helicase. AID 2549. RECQ1 DNA unwinding, red fluorescence kinetic read. Potency, µM (doses to about 57.3 µM), for the others: top-dose activity, negative = inhibition, most hits filed as inhibitors. actives 0.54% (n = 240,000). P46063;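 note: potency is the fitted concentration of half-maximal effect; plate controls were vehicle for no effect and no enzyme for full effect; nearly all actives have a fitted effect of over 30% in size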
Target sequence (P46063 whole entry, looked up): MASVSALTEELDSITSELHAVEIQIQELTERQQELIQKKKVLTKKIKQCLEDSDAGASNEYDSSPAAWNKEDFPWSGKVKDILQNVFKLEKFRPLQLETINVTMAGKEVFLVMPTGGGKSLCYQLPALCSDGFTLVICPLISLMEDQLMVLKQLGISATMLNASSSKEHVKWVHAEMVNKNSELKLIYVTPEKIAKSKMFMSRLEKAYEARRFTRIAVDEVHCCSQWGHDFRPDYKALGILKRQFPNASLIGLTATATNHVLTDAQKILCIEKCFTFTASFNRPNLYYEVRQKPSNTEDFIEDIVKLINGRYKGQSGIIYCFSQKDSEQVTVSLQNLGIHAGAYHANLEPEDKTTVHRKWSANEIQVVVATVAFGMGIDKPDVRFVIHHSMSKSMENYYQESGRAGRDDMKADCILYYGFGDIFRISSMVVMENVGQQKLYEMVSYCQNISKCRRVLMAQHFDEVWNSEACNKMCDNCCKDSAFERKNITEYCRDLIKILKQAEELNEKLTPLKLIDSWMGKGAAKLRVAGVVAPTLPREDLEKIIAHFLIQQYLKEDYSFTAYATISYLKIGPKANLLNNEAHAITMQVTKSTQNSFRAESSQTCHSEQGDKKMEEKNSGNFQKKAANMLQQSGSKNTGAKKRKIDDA
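50 nM RECQ1T1 preincubated 15 min with compound in Tris pH 8.0 buffer with MgCl2, DTT, Tween-20 and 2.5 ug/ml poly(dI-dC); started with 200 nM TAMRA/BHQ-2 forked duplex and 2 mM ATP. Unwinding read as fluorescence (525/598 nm), two reads 2 h apart.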
KDM4E inh – blocks human JMJD2E demethylase activity; Potency, µM (doses to about 57.1 µM), for the others: at the top dose activity change, negative = inhibition, most hits filed as inhibitors; B2RXH2; AID 2147; JMJD2E catalytic domain, FDH-coupled NADH fluorescence (FDH is formaldehyde dehydrogenase); actives 1.6% (n = 230,000); active = well fitted inhibition curve with a large enough effect, not every such curve was filed as active; inconclusive = small, poorly fitted or top-dose-only effect, or another doubt; inactive = no such curve, though single readings can be large or run the other way;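 note: potency is the fitted concentration of half-maximal effect; 0% = wells with enzyme and -100% = buffer wells without enzyme; nearly all actives have a fitted effect of over 50% in size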
HeLa viability – counter-screen for pyruvate kinase M2 activators: HeLa cytotoxicity; shares compounds with PKM2 activator; HeLa viability, CellTiter-Glo ATP luminescence, 24 h; activity change, negative = cytotoxicity, % at 57.5 µM; 230 tested, under 10 active; AID 1898; note: % of control where 0% means no effect
* marks the source's active call; other numbers are inactive results; i = inactive; u = inconclusive; x = not tested or not shown; [ ] = remark or other dose. This is one part of a sample in which hits are shown more often than they occur. Unless noted, calls come from the whole dose curve; as a rule, active = well fitted curve in the direction sought with a large enough effect; inconclusive = small, poorly fitted or top-dose-only effect, or another doubt; inactive = no such curve, though single readings can be large; an effect the other way counts as inactive or inconclusive.

SMILES	BLM inh	PKM2 activator	APE1 inh	RECQ1 helicase	KDM4E inh	others
O=C(CSc1nncs1)N1CCN(S(=O)(=O)c2ccccc2)CC1	-13.4%	26.3%	3.2%	i	13.1%
O=S(=O)(NCCCNS(=O)(=O)c1c(F)cccc1F)c1ccc2c(c1)OCCO2	x	x	10.9%	x	x	HeLa viability=-1.7
CC(NC(=O)C1CCCN1C(=O)CN)C(=O)O (stereo not drawn)	-0.3%	x	4.9%	-7.9%	x
COc1cccc(/C=c2\sc3nc(-c4cccs4)nn3c2=O)c1OC	-2.9%	-0.9%	-2.6%	i	0.3%
O=C(N/N=C/c1ccc(O)c(O)c1)N/N=C/c1ccc(O)c(O)c1	7.94µM*	x	-95.4%	x	x
Cc1nc2cc(NCc3ccccc3O)ccc2n1Cc1ccccc1	-2.0%	5.01µM*	1.8%	-15.9%	39.8µM*	HeLa viability=-11.5
CCC[C@@H]1C[C@@]1(CCC)C(NC(=O)c1cccs1)c1ccc(Cl)cc1 (stereo partly drawn)	-13.7%	-1.3%	-1.4%	-5.7%	7.3%
O=c1[nH]c(CN2CCN(c3ccc(O)cc3)CC2)nc2scc(-c3ccc(Cl)cc3)c12	9.8%	2.82µM*	-6.3%	i	1.4%	HeLa viability=-7.4
CCCn1c(COc2ccccc2OC)nc2ccccc21	-8.5%	15.8µM*	54.5%	x	x
CCC(O)OC(O)CC (stereo not drawn)	x	x	u	2.8%	x
COc1cccc(S(=O)(=O)Nc2ccc(C(=O)N3CCN(C(=O)c4ccco4)CC3)cc2)c1	-8.8%	1.41µM*	11.5%	i	-1.9%	HeLa viability=-2.3
CC(C)NC(=S)N/N=C/c1cc(Br)ccc1O	-2.0%	-0.1%	0.6%	-15.1%	25.1µM*
COc1ccc(/C=N/Nc2nc(-c3ccc(C)cc3)c(NC(C)=O)s2)cc1OC	-10.5%	10µM*	10.1%	u	-16.2%
O=C(COc1ccc(S(=O)(=O)N2CCc3ccccc32)cc1Cl)NCc1ccccn1	-4.7%	15.8µM*	u	-1.3%	-24.7%
O=C(CSc1ccccc1)N1CCN(S(=O)(=O)c2ccccc2F)CC1	-10.3%	3.16µM*	-6.6%	x	x	HeLa viability=0.1
Cc1cccc(Cn2cnc3c(cnn3C(C)(C)C)c2=O)c1	x	x	-3.6%	x	x
COc1cc(NC(=O)C(Cc2ccccc2)NS(=O)(=O)c2cccc3nsnc23)cc(OC)c1 (stereo not drawn)	-7.5%	x	x	x	x
O=C(NNc1c(Cl)cccc1Cl)c1sccc1Cl	-5.3%	15.8µM*	-2.1%	-0.4%	-6.8%
O=C(C1CCC1)N1CCc2cc(S(=O)(=O)Nc3ccc4c(c3)OCO4)ccc21	-5.4%	2.82µM*	1.6%	-1.3%	-2.9%	HeLa viability=-27.5
Cc1cc2c(s1)c1cnn(Cc3c(F)cccc3F)c(=O)c1n2C	x	x	x	x	x	HeLa viability=7.8
CCc1nc2oc3cc(OC)ccc3c(=O)c2c(=O)n1Cc1ccco1	-16.7%	25.1µM*	-0.9%	-26.9%	-3.8%
COc1ccc(NC(=O)CN2C(=O)/C(=C3\SC(=S)N(CCC(=O)O)C3=O)c3ccccc32)cc1	-3.5%	3.7%	34.5%	x	x
Cc1ccco1	x	x	2.4%	-8.6%	x
CC(=O)c1ccc(C2CC34CNS(=O)(=O)C3CC2O4)cc1 (stereo not drawn)	2.7%	x	1.6%	16.5%	x
Cc1ccc(-c2cc(C3C4C=CCC(C)C4C(=O)N3Cc3ccccc3)ccc2F)cc1 (stereo not drawn)	-3.3%	x	-3.3%	-8.8%	x
SMILES	BLM inh	PKM2 activator	APE1 inh	RECQ1 helicase	KDM4E inh	others
O=S(=O)(c1cccc(C(F)(F)F)c1)N1CCN(S(=O)(=O)c2ccc3c(c2)OCCO3)CC1	x	x	-3.6%	x	x	HeLa viability=2.2
Cc1cc2c(s1)c1cnn(Cc3ccccc3F)c(=O)c1n2C(C)C	x	x	x	x	x	HeLa viability=-11.5
NC(=O)c1c(NC(=O)c2noc3c2CCCC3)sc2c1CCCC2	-7.1%	x	x	x	x
O=[N+]([O-])c1cc(Cl)cc(/C=N/NC(=S)Nc2ccc(S(=O)(=O)N3CCOCC3)cc2)c1O	-11.5%	-12.2%	-7.0%	-10.2%	25.1µM*
O=[N+]([O-])c1cccc(S(=O)(=O)c2ccc(NCCOCCO)c([N+](=O)[O-])c2)c1	-1.9%	x	24.5%	x	x
Cn1c(=O)[nH]c(=O)c2c1nc(SCC(=O)Nc1ccccc1)n2Cc1ccccc1	-0.8%	1.58µM*	-0.4%	1.4%	1.9%	HeLa viability=u
COc1cccc(Cn2ncc3c4sc(Br)cc4n(C)c3c2=O)c1	x	x	5.2%	x	x
CC[C@H](C)[C@H](NC(=O)[C@H](CC(=O)O)NC(=O)[C@H](CC(C)C)NC(=O)[C@H](Cc1cnc[nH]1)NC(=O)[C@H](C)NC(=O)[C@H](Cc1ccccc1)NC(=O)[C@H](Cc1ccc(O)cc1)NC(=O)[C@@H](NC(=O)[C@H](C)NC(=O)[C@H](CCC(=O)O)NC(=O)[C@H](CCCCN)NC(=O)[C@H](CC(=O)O)NC(=O)[C@H](CCSC)NC(=O)[C@H](CC(C)C)NC(C)=O)C(C)C)C(=O)N[C@H](C(=O)N[C@@H](Cc1c[nH]c2ccccc12)C(=O)O)[C@@H](C)CC	-2.3%	x	-11.2%	-19.2%	x
Oc1cc2c(cc1O)[C@H](c1ccccc1)CNCC2	1.0%	x	-4.5%	i	14.1µM*
Oc1ccc(Br)cc1/C=N/Nc1ncc(-c2ccccc2)cn1	-10.7%	0.6%	4.9%	-1.3%	5.8%
Cc1ccc(CNC(=O)CCS(=O)(=O)c2cc(Br)cc3c2N(C(=O)C2CC2)CC3)cc1	1.4%	x	x	x	x
N#Cc1cccc(CS(=O)(=O)c2nnnn2C2CCCCC2)c1	-0.1%	x	-3.1%	i	-5.9%
